Dicer processing – inhibitors of Dicer pre-microRNA processing, primary screen, biochemical, cat-ELCCA, chemiluminescence; cat-ELCCA pre-miR-21 Dicer processing; hits give high values; z-score at 25 µM; actives 6% (n = 47,000); AID 1347074, 2019; in the data active = z-score above about 3, passing the limit was not always enough;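 also: plate controls were vehicle for no effect and no enzyme for full effect; higher signal means more uncleaved substrate so more Dicer inhibition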
Target sequence (Q9UPY3 whole entry, looked up): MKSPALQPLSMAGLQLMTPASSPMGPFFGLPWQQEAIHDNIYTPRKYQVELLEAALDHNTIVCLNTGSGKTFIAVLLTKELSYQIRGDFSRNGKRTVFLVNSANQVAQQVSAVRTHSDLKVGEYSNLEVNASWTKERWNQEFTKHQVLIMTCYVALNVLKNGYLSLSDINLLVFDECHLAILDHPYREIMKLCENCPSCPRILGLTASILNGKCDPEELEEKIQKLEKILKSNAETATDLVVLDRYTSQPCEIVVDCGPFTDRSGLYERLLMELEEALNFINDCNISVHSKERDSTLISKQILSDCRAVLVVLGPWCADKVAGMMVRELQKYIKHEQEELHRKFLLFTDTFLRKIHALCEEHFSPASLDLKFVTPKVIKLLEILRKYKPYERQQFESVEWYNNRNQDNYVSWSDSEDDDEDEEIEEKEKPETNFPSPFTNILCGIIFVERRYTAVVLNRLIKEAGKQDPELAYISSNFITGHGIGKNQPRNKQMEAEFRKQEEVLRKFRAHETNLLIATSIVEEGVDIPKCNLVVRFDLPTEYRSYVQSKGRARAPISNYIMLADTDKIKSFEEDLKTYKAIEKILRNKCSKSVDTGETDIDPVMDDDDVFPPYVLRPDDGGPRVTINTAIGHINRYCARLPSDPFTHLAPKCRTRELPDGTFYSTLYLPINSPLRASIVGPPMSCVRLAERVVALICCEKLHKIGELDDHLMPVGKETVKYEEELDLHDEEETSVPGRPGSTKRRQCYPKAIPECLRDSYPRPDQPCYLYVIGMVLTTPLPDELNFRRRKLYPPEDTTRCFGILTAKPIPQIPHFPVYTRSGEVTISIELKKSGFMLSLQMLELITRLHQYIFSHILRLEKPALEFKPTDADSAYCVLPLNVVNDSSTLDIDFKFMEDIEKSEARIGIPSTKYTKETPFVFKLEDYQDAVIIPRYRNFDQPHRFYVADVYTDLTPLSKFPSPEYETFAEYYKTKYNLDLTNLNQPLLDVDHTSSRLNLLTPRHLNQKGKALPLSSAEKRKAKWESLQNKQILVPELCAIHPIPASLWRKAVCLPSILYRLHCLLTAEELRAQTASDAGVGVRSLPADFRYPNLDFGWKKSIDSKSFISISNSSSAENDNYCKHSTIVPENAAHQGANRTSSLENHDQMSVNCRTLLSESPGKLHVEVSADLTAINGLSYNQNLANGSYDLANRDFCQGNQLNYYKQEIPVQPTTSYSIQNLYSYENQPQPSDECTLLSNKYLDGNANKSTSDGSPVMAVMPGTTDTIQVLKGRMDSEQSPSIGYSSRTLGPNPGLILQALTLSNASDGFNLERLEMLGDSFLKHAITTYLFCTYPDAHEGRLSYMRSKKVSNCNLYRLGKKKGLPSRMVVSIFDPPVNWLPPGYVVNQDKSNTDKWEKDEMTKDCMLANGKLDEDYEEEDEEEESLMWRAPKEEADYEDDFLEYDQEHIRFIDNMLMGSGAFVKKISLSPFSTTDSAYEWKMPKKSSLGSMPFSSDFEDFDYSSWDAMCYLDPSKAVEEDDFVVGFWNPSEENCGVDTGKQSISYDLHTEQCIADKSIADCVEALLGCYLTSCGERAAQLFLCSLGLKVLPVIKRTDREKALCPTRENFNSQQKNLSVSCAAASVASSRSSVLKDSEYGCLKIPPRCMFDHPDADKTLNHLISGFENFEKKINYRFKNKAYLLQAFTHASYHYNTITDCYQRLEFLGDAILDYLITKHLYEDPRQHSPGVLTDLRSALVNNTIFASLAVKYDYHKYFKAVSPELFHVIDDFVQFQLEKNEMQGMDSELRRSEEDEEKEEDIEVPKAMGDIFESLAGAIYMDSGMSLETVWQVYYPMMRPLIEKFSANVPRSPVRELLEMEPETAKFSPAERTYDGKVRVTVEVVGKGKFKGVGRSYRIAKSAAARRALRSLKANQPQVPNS
* marks the source's active call; other numbers are inactive results. The sample as a whole holds a higher share of hits than the screen did.

SMILES | Dicer processing
Cn1c(=O)oc2cc(S(=O)(=O)Nc3ccc(C(=O)O)cc3)ccc21 | 1.97
CCOCCOC(=O)C1=C(C)NC2=C(C(=O)CC(c3ccc(Cl)cc3)C2)C1c1ccc(O)cc1 (centres undefined) | 0.16
CCCCCOC(=O)C1=C(C)NC2=C(C(=O)CCC2)C1c1ccc(OC)c(OC)c1 (centres undefined) | -0.68
Cc1ccc(C(=O)CC2(O)C(=O)N(Cc3ccccc3)c3ccc(Cl)cc32)cc1 (centres undefined) | 0.64
Cn1c(-c2ccc3c(c2)OCO3)cn2cc(-c3cccc(Br)c3)nc12 | 0.75
Fc1cccc(Cl)c1CO/N=C/c1ccc(Cl)cc1Cl | 1.6
CCOc1ccccc1NC(=O)O/N=C(\N)Cc1cccc2ccccc12 | 1.11
Nc1cc(=O)n(Cc2ccccc2)c(=O)n1-c1ccc(F)cc1 | 0.85
Clc1ccc(CSc2nnc(SCc3ccc(Cl)cc3)s2)cc1 | 0.51
Clc1ccccc1Cc1cn2cc(-c3ccccc3)nc2s1 | 4.12*
Nc1cc(=O)[nH]c2nnc(SCc3cccc(Oc4ccccc4)c3)n12 | 2.76
CC1S/C(=N\N=C/C23CC4CC(CC(C4)C2)C3)NC1=O (centres undefined) | 1.24
CCOC(=O)C1=C(C)NC2=C(C(=O)CC(c3cccs3)C2)C1c1ccsc1 (centres undefined) | 1.08
N#Cc1nc(-c2ccc(Cl)cc2)oc1N1CCOCC1 | 3.68*
O=S(=O)(c1ccccc1)N1CCCC1c1cccs1 (centres undefined) | -0.38
O=C1/C(=C/c2ccccc2)N=C(c2ccccc2)N1/N=C/c1ccccc1 | -0.8
COc1ccc(-n2c(CSc3nc(-c4cccs4)cn3-c3ccc(C)cc3)n[nH]c2=S)cc1 | -0.48
O=C1c2ccccc2C(=O)N1CN(CCCn1ccnc1)CN1C(=O)c2ccccc2C1=O | 1.34
COc1cc(C2C(C(=O)OC(C)C)=C(C)NC3=C2C(=O)CC(C)(C)C3)cc(Br)c1O (centres undefined) | -1.62
CCn1cc(C(=O)O)c(=O)c2cnc(N3CCN(C(=O)Nc4ccccc4)CC3)nc21 | -0.82
Cc1ccc(-c2nn3c(C)nnc3s2)cc1NC(=O)C(C)C | 0.71
Cc1ccccc1C1CC(=O)c2c(ccc3ccccc23)N1 (centres undefined) | 1.96
Cc1csc2ncnc(N3CCCCC3)c12 | -0.39
Cn1c(=O)c2c(nc(SCc3cc4c(cc3Cl)OCO4)n2C)n(C)c1=O | 0.59
Cc1c(O)c(=O)n(-c2ccccc2)n1C | 0.57
SMILES | Dicer processing
Cc1nc2sccn2c1-c1csc(Nc2ccc(Br)cc2)n1 | 4.21*
C=CCN1C(=O)C2(/C(=C(/O)c3ccc(OC)cc3)C(=O)C(=O)N2CCOC)c2ccccc21 (centres undefined) | 1.29
COc1cccc(C(Nc2cc(C)ccn2)c2ccc3ccc(C)nc3c2O)c1 (centres undefined) | 6.83*
S=C(NC1CCCCC1)NC1CCCC1 | 0.4
CCN1CCCC1CNC(=O)c1cc(S(N)(=O)=O)ccc1OC (centres undefined) | 0.26
CC(C)(C)OC(=O)N1CCCN(C(=S)Nc2ccccc2N2CCOCC2)CC1 | -0.86
Nc1sc(-c2ccccc2)cc1-c1n[nH]c(=S)n1-c1ccc(F)cc1 | -0.78
O=C(NC1CC1)c1cc2n(n1)C(C(F)(F)F)CC(c1ccco1)N2 (centres undefined) | -0.56
O=C(Nc1ccccc1)N1c2ccccc2CCc2ccccc21 | 0.06
Cc1c(C)c(C)c(S(=O)(=O)Nc2cc(Cl)cc(Cl)c2)c(C)c1C | 0.7
O=C(N[C@@H](Cc1ccccc1)C(=O)CCl)OCc1ccccc1 | -3.29
O=c1cc(CSc2n[nH]c(=O)n2Cc2ccco2)c2ccc(O)cc2o1 | 5.17
CCCC(=O)NNc1ncc(C(=O)OCC)c(C(F)(F)F)n1 | 2.68
CN(C)c1ccc(C2C(C#N)=C3N=C(N)c4ccccc4N3C3=C2C(=O)CCC3)cc1 (centres undefined) | 3.43*
O=c1c2cnn(-c3ccccc3)c2ncn1/N=C/c1ccc(OCc2ccccc2)cc1 | -0.77
COc1ccc(-c2nc3sc4c(c3c(=O)[nH]2)CCCC4)cc1OC | 5.08*
Cc1oc2cc(O)ccc2c(=O)c1Oc1ccccc1Br | 3.54*
O=S(=O)(Nc1ccc(Br)cc1)c1ccccc1 | 1.76
Cc1ccc(-n2nc(C)c3c2OC(N)=C(C#N)C3c2cccs2)cc1 (centres undefined) | -5.27
COCCOC(=O)C1=C(C)NC2=C(C(=O)CC(c3cccs3)C2)C1c1ccsc1 (centres undefined) | 1.43
CSc1ccccc1NC(=O)c1cnn2c1NC(c1cccs1)CC2C(F)(F)F (centres undefined) | 2.11
O=C(NCc1ccc(F)cc1)c1nn2c(c1Cl)NC(c1cccs1)CC2C(F)(F)F (centres undefined) | 1.54
CCOC(=O)c1c(C)n(C)c2ccc(OCC(O)CN3CCCCC3C)cc12 (centres undefined) | 0.28
S=c1[nH]nc(-c2ccncc2)n1Cc1ccccc1 | 1.25
COc1ccc(OCCSc2nc3ccccc3n2CC(=O)O)cc1 | 0.55
SMILES | Dicer processing
COc1cccc(C2Nc3ccc(C)cc3-c3cc(C)nn32)c1OC (centres undefined) | 1.95
COc1ccc(OCc2nc(C#N)c(N3CCC(C(N)=O)CC3)o2)cc1 | 1.16
COc1ccc(-c2nc(-c3cccc(C)c3)no2)cc1OC | -2.12
COc1cc(C2Nc3ccccc3-c3cc(C)nn32)ccc1O (centres undefined) | 0.37
O=C(CSc1nc2c(c(C(F)(F)F)n1)CCc1ccccc1-2)NCCCn1ccnc1 | 1.01
CCOC(=O)N1CCN(CC(O)COCc2ccc3c(c2)OCO3)CC1 (centres undefined) | 3.24*
COc1ccc2ccccc2c1Br | -1.28
CN1CCN(C2Cc3ccccc3Sc3ccc(Cl)cc32)CC1 (centres undefined) | -0.53
O=C(CC1Sc2ccccc2NC1=O)Nc1ccc(Cl)cc1 (centres undefined) | -0.08
Cc1ccc(/C=C2\N=C(c3cccnc3Sc3ccc(Cl)cc3)OC2=O)cc1 | -0.47
NS(=O)(=O)c1ccc(CCNS(=O)(=O)c2ccc(Cl)cc2)cc1 | 3.36*
O=C(NCCNc1ncc(C(F)(F)F)cc1Cl)C(F)(F)Sc1ccccc1 | 4.99*
COC(=O)c1c(C)oc2ccc(O)cc12 | 1.53
COc1ccc2nc3ccccc3c(N)c2c1 | 3.98*
Cc1ccc2oc(=O)n(CC(=O)O)c2c1 | 1.29
Cc1cc(N=Cc2ccccc2O)no1 | 4.47*
Fc1ccc(NCn2nnc3cc(Cl)ccc32)cc1 | 1.02
COC(=O)CCc1c[nH]c2ccccc12 | -1.03
CC(=O)OC(C(=O)O)C(OC(C)=O)C(=O)Nc1ccc(Cl)cc1 (centres undefined) | 3.11*
CC1=C(C(=O)OC2CCCCC2)C(c2coc3ccc(Cl)cc3c2=O)C2=C(CCCC2=O)N1 (centres undefined) | -0.15
Cc1cc(F)ccc1S(=O)(=O)Nc1ccc2oc(C)c(C(=O)OC(C)C)c2c1 | -0.11
O=C(CC1(O)C(=O)N(CCc2ccccc2)c2ccc(Br)cc21)c1ccncc1 (centres undefined) | 3.65*
O=C(O)C1C2C=CC(C2)C1C(=O)NCc1ccccn1 (centres undefined) | -1.29
CCOC(=O)c1c(N)sc2c1CCCC2 | -2.07
Cc1ccc(N=Cc2c(C)[nH]n(-c3ccc(C)cc3)c2=O)cc1 | 3.97*
Cc1ccc(-c2nc3cc(Cl)ccc3o2)cc1NC(=O)c1ccc([N+](=O)[O-])o1 | 0.65
O=C1CC(c2cccc(O)c2)Nc2ccc3ccccc3c21 (centres undefined) | 1.05
Nc1nc2c(C(=O)NCc3ccncc3)nnn2c2ccccc12 | 1.14
Cc1ccc(=O)n(Cc2ccccc2)n1 | -1.13

Bioassay records as filed in PubChem BioAssay.
